This is an account of results in PubChem BioAssay (NCI).

Values joined by “and” are separate entries in the source; they are usually repeats but may differ in a detail not shown here. Equal values may be shown once. Compounds without any hit were thinned out: in the full panel of roughly 83,000, 20% have a hit.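 Method: cells in 96-well plates; compound added at one concentration; 48 h incubation; percent growth measured; values under 10 scored active.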 A number with no mark means an inactive call. Active and inactive are the calls of the source.

Some test systems named below: NCI-H23 lung; NCI-H226 lung; NCI-H322M lung; HOP-62 NSCLC; NCI-H460 lung; HOP-92 NSCLC; NCI-H522 lung; A549/ATCC NSCLC; 786-0 renal; COLO 205 colon.
What all share (experiment): NCI-60 one-dose screen, 48 h (100 = growth as untreated, 0 = no growth, -100 = all killed)
Common to all, as to conditions: 10 µM unless noted

Regarding `COc1ccc(N=Nc2c(N)nn3c(N)c(C#N)c(-c4ccc(F)cc4)nc23)cc1`, the growth was 39.7% in the test with NCI-H23 lung; 55% in the test with NCI-H226 lung; 77% in the test on NCI-H322M lung; 59.6% in the test on HOP-62 NSCLC; 61.1% in the test with NCI-H460 lung; -3.02% (active) with HOP-92 NSCLC. Moreover, the growth in the test with NCI-H522 lung is 40.7%; in the test on A549/ATCC NSCLC it was 86.8%; with 786-0 renal, 32%; with COLO 205 colon it was 105%.

On to `CS(=O)(=O)Nc1cccc(-n2cnc3cc(-c4ccc(O)cc4)ccc32)c1`, for which the growth in the test with NCI-H23 lung was 35.3%; with NCI-H226 lung it was 33%; with NCI-H322M lung, 53.1%; in the test with HOP-62 NSCLC, 32.1%; in the test with NCI-H460 lung, 20.3%; with HOP-92 NSCLC, 96.8%. In addition, the growth is 25% with NCI-H522 lung, 53.7% in the test with A549/ATCC NSCLC, 44.7% with 786-0 renal and 31.5% in the test on COLO 205 colon.

Take `Cn1ncc2c(N)nc(Oc3ccccc3-c3ccccc3)nc21`: the growth in the test on NCI-H23 lung is 29.6%; with NCI-H226 lung, 45.2%; in the test with NCI-H322M lung it was 72.2%; with HOP-62 NSCLC it was 57.9%; in the test on NCI-H460 lung, 14.5%; in the test with HOP-92 NSCLC, 62.4%. Further, the growth with NCI-H522 lung was 22.2%; in the test with A549/ATCC NSCLC it was 55.9%; with 786-0 renal it was 52.6%; in the test on COLO 205 colon it was 33.9%.

Consider `COc1cc(C=O)ccc1Oc1nc(Nc2ccc(F)cc2)nc(N(C)C)n1`, for which the growth is 59.8% and 65.8% in the test with NCI-H23 lung; 75.4% and 81.6% in the test with NCI-H226 lung; 96.5% and 78.9% in the test on NCI-H322M lung; 90% and 85.7% in the test with HOP-62 NSCLC; 80.2% and 52.3% in the test with NCI-H460 lung; 87.3% and 65.7% in the test on HOP-92 NSCLC. Moreover, the growth was 88.6% and 82.1% in the test on NCI-H522 lung; 95.1% and 91% with A549/ATCC NSCLC; 78.4% and 52% in the test on 786-0 renal; 110% and 103% in the test on COLO 205 colon.

In the case of `O=C(Nc1ccc(Br)cc1)Nc1ccc(-c2ccc3c(c2)NC(=O)/C3=C\c2ccc[nH]2)cc1`, the growth is 30.7% in the test on NCI-H23 lung; 66.2% in the test with NCI-H226 lung; 46.1% in the test with NCI-H322M lung; 53.1% in the test on HOP-62 NSCLC; 8.75% (active) with NCI-H460 lung; 92.1% in the test with HOP-92 NSCLC. For the same compound, the growth with NCI-H522 lung is 24.1%; in the test on A549/ATCC NSCLC it was 37.7%; with 786-0 renal it was 61%; in the test on COLO 205 colon it was 57.2%.

As for `CN(CCSSCCN1CCOCC1)C(=O)Oc1cc2c(c3ccccc13)[C@H](CCl)CN2C(=O)c1cc2cc(OCCCN3CCC3)ccc2[nH]1`, the growth is -67.5% (active) in the test with NCI-H23 lung; -11.7% (active) in the test on NCI-H226 lung; -3.1% (active) in the test with NCI-H322M lung; -64.7% (active) in the test on HOP-62 NSCLC; -23.3% (active) in the test on NCI-H460 lung; -14.1% (active) with HOP-92 NSCLC. The growth with NCI-H522 lung was -66.4% (active); in the test on A549/ATCC NSCLC, -45.8% (active); in the test with 786-0 renal it was -35% (active); in the test on COLO 205 colon it was -74% (active).

As to `CN(C)c1nc(NCCNS(=O)(=O)c2ccc(C3=Nc4c(N)nc(N)nc4NC(c4ccc(C(F)(F)F)cc4)C3)cc2)nc(N2CCOCC2)n1` (stereo not given), the growth in the test with NCI-H23 lung was 74%; in the test with NCI-H226 lung it was 54.1%; with NCI-H322M lung it was 84.2%; in the test on HOP-62 NSCLC, 51.8%; in the test on NCI-H460 lung, 35.6%; with HOP-92 NSCLC, -17% (active). Moreover, the growth in the test on NCI-H522 lung was 35%; in the test with A549/ATCC NSCLC it was 40.2%; with 786-0 renal, 20.2%; in the test with COLO 205 colon it was -14.2% (active).

In the case of `CN(C)CCCNC(=S)Nc1ccc(/C=C/c2ccc(Cl)cc2)cc1`, the growth is -89.2% (active) in the test with NCI-H23 lung; -20.2% (active) with NCI-H226 lung; -95% (active) with NCI-H322M lung; -50.8% (active) in the test on HOP-62 NSCLC; -35.8% (active) with NCI-H460 lung; -53.3% (active) in the test with HOP-92 NSCLC. Moreover, the growth in the test on NCI-H522 lung was -51.9% (active); in the test on A549/ATCC NSCLC, -36% (active); with 786-0 renal it was -37.4% (active); in the test on COLO 205 colon, -58% (active).

Regarding `Cc1ccc(C(=O)C[n+]2cccc3c4ccccc4ccc32)cc1`, the growth with NCI-H23 lung is 27.4%; with NCI-H226 lung it was 36.3%; in the test with NCI-H322M lung it was 43.3%; in the test on HOP-62 NSCLC it was 36.1%; with NCI-H460 lung it was 4.31% (active); with HOP-92 NSCLC, -8.04% (active). The growth in the test with NCI-H522 lung is 22.1%; in the test on A549/ATCC NSCLC, 23.8%; in the test on 786-0 renal, 34.4%; with COLO 205 colon, 5.75% (active).

As to `Clc1ccc(-c2nc3ccc(-c4nnc(SCc5ccccc5)o4)cc3[nH]2)cc1`, the growth in the test with NCI-H23 lung is 18.3%; with NCI-H226 lung, 40.3%; in the test on NCI-H322M lung, 27.6%; with HOP-62 NSCLC, 9.18% (active); in the test with NCI-H460 lung it was 41.4%; with HOP-92 NSCLC, 48%. Besides, the growth is 10.3% in the test on NCI-H522 lung, 34.9% with A549/ATCC NSCLC, 24.6% with 786-0 renal and 55.3% in the test on COLO 205 colon.

Take `CC(C)(C)C(=O)c1c2c(c3ccc4c5ccccc5ccc4n13)C(=O)c1ccccc1C2=O`: the growth with NCI-H23 lung was 73.5%; in the test with NCI-H226 lung, 73.1%; in the test on NCI-H322M lung it was 97.5%; with HOP-62 NSCLC it was 84.6%; with NCI-H460 lung, 55.9%; in the test on HOP-92 NSCLC it was 104%. Also, the growth is 91.5% in the test on NCI-H522 lung, 84.9% in the test on A549/ATCC NSCLC, 109% in the test with 786-0 renal and 102% in the test with COLO 205 colon.

In the case of `Cc1nn(-c2ccccc2)c2nc(C)n(CC(=O)N/N=C/c3ccccc3O)c(=O)c12`, the growth in the test on NCI-H23 lung was 28.8%; in the test with NCI-H226 lung, 21.6%; in the test on NCI-H322M lung, 29.4%; in the test with HOP-62 NSCLC, 31.3%; in the test on NCI-H460 lung, 4.76% (active); in the test on HOP-92 NSCLC, 62.5%. The growth with NCI-H522 lung is 6.39% (active); in the test with A549/ATCC NSCLC it was 26.2%; in the test on 786-0 renal, 18.5%; in the test on COLO 205 colon, 16.8%.

Consider `Cc1nn(-c2ccccc2)c2nc(C)n(C(=O)N/N=C/c3ccccc3)c(=O)c12`, for which the growth in the test with NCI-H23 lung was 99.7%; with NCI-H226 lung it was 87.5%; with NCI-H322M lung, 103%; with HOP-62 NSCLC, 102%; in the test with NCI-H460 lung it was 106%; with HOP-92 NSCLC, 99.4%. The growth in the test with NCI-H522 lung was 97.9%; in the test with A549/ATCC NSCLC, 101%; in the test with 786-0 renal, 97.1%; with COLO 205 colon, 118%.
